Assay outcomes: PubChem, National Center for Advancing Translational Sciences (NCATS)
gsp agonist = activates gsp, the McCune-Albright syndrome mutation; gsp mutant cells, cAMP HTRF, 30 min; Potency, µM (doses to about 76.9 µM), actives largely listed as activators; hit rate 0.13% among 340,000; AID 624287; active = well fitted activation curve with a large enough effect; inconclusive = small, poorly fitted or top-dose-only effect, or another doubt; inactive = no such curve, though single readings can be large or run the other way; cell line not stated here;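 note: phosphodiesterase inhibitor Ro 20-1724 added with compounds to block cAMP breakdown; nearly all actives have a fitted effect of over 60% in size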
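Cells stably selected in G418 were plated at 2000/well, grown 16-24 hr, then given compounds in DMSO with the PDE inhibitor […] (300 uM solution added) for 30 min at 37C; cAMP was read by HTRF.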
Rango complex inh = Rango-importin beta binding inhibition | Rango CFP/YFP FRET sensor + importin beta, 45 min | Potency, µM (titrated, usually from 92.2 µM) | hit rate 0.031% among 340,000 | Q14974; note: nearly all actives have a fitted effect of over 15% in size
Target sequence (Q14974 whole entry, looked up): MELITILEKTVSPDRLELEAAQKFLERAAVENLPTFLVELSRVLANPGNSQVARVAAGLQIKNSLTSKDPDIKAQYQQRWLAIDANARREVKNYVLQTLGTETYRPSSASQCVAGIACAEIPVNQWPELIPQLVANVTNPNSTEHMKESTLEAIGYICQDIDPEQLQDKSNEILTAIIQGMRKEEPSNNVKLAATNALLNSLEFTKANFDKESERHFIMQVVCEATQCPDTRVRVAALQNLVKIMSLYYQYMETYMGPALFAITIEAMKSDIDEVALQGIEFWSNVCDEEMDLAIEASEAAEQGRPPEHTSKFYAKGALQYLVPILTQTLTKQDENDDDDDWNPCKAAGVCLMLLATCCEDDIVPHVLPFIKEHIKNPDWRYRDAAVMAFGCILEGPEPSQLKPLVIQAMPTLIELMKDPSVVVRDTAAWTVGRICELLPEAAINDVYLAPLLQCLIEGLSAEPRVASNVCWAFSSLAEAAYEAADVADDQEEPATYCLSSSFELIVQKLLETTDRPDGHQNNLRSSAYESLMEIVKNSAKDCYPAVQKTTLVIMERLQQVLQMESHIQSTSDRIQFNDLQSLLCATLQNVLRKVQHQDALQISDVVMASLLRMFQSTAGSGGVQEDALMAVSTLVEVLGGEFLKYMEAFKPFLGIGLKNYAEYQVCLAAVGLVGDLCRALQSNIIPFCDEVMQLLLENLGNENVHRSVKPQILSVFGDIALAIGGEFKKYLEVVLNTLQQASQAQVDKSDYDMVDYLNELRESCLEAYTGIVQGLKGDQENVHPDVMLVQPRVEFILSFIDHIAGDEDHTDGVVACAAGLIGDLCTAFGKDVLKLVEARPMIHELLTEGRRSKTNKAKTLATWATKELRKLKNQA
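FRET biosensor (snurportin 1 IBB flanked by EYFP and cerulean), 50 nM, with compound 5 min, then 0.125 microM importin beta in PBS, 1 mM DTT, 0.02% Tween-20, 0.1% BSA. CFP/YFP ratio read after 45 min at room temperature; pre-read flags interference.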
gsp antagonist = antagonists of gsp mutant (McCune-Albright syndrome); Potency, µM (doses to about 76.9 µM), usual class: inhibitors; gsp-mutant cells, cAMP HTRF, 30 min; AID 624288; hit rate 0.4% among 340,000; calls by dose curve; cell line not stated here;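 note: intracellular cAMP measured with PDE inhibitor Ro 20-1724 present during compound exposure; nearly all actives have a fitted effect of over 65% in size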
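Measurement of cellular cAMP by homogeneous time-resolved fluorescence following a 30 min compound exposure at 37C. The PDE inhibitor […] was present throughout; the assay buffer was DPBS with 0.05% BSA and 0.005% Tween 20.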
Rango release inh = inhibition of RanGTP-driven Rango-importin beta dissociation | Biochemical FRET Rango-importin beta, RanGTP-induced dissociation | Potency, µM (top dose mostly 46.1 µM) | hit rate 0.071% among 340,000 | AID 540253 | O95149+P62826; note: nearly all actives have a fitted effect of over 45% in size
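Rango FRET biosensor (snurportin-1 IBB flanked by N-terminal EYFP and C-terminal CFP10) at 0.1 uM, with 0.25 uM importin beta in PBS, 1mM DTT, 0.02% Tween-20, 0.1% BSA. 0.6 uM Ran, 2mM GTP and 0.2 uM RCC1 were then added for 45 min at room temperature. Inhibition read as loss of FRET rise.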
A number is an active result; i = inactive; ? = inconclusive; nt = not tested or not shown; [ ] = another dose, or the depositor's remark. In the library only some 0.66% were active in any assay of this set; here they are far more common. Unless noted, calls come from the whole dose curve.

SMILES	gsp agonist	Rango complex inh	gsp antagonist	Rango release inh
Cc1cccnc1CN1CCN(C(=O)c2cc(COc3ccc4ncccc4c3)on2)CC1	i[15.4 µM]	i	31.6µM	i
CC1(C)CC(=O)C(CSC(=O)c2ccccc2)C(=O)C1	i	nt	nt	nt
CCN(CC(=O)Nc1c(F)cccc1F)C(=O)CCCSc1nc2ccccc2[nH]1	i	nt	nt	nt
COC(=O)c1ccc(C(=O)OC)c(NC(=O)Cc2cccs2)c1	i	nt	nt	nt
Cc1ccc(C(=O)N2CCN(c3ccccc3)CC2)cc1S(=O)(=O)N1CCCC1	i	i	31.6µM	i
COCCCn1c(SCC(=O)N2CCCC2=O)nc2ccccc2c1=O	i	nt	nt	nt
COc1ccc(-n2c(=S)[nH]c3cc(C(=O)NCc4ccccc4)ccc3c2=O)c(OC)c1	i[15.4 µM]	i	20µM	i
CN(C)S(=O)(=O)N1CCC(Oc2cccc(C(=O)NCCC3=CCCCC3)c2)CC1	i	i	35µM	i
CN1CCN(C(=O)CCC(=O)O)CC1	?	i	i	?
CC1Sc2ccc(S(=O)(=O)N3CCC(C(=O)NCC(C)c4ccccc4)CC3)cc2NC1=O (stereo not drawn)	?	i	28µM	i
CN(c1ccccc1)S(=O)(=O)c1cccc(NC(=O)c2cc(=O)c3ccccc3o2)c1	i	i	40µM	i
OCCn1c(-c2ccc(F)cc2)csc1=Nc1ccccc1	i	i	i	i
CN1CCN(CC(=O)O)CC1	20µM	i	i	i
O=C(Oc1cc2oc(=O)c3c(c2cc1Cl)CCCC3)c1cccs1	i	?	i	8.2µM[inhibitor]
C[C@@H]1CN([C@@H](C)CO)C(=O)c2cc(Br)cnc2O[C@H]1CN(C)C(=O)Cc1cccnc1	i	nt	nt	nt
Cc1ccc(-c2nnc(N3CCCCC3)c3ccccc23)cc1	i	i	35µM	i
Nc1ncnn1Cc1ccccc1	i	nt	nt	nt
CC1(C)CC(=O)C=C(c2ccc(-c3cnn(Cc4ccccc4)c3)cc2)C1=O	i	nt	nt	nt
CCN(Cc1ccc2c(c1)OCCO2)C(=O)CSc1nc(C)nc2sc(C)c(C)c12	i	i	50µM	i
O=C(NC1CCCCC1)c1sc(=S)n2c1[nH]c(=O)c1ccccc12	i	i	45µM	i
CCc1ccc(C2C(C#N)=C(N)SC(N)=C2C#N)cc1	39.8µM	?	i	?
O=C(O)c1ccccc1NC(=O)c1ccccc1Nc1ccccc1	i	i	32µM	i
CC(NC(=O)Nc1nnc(C(F)(F)F)s1)(C(F)(F)F)C(F)(F)F	?	i	6.31µM	i
CC(C)OCCCn1c(SCC(=O)Nc2ccccc2C(F)(F)F)nc2nccnc2c1=O	39.8µM	i	i	?
CCc1cc2c(=O)c(-c3ccc4c(c3)OCCO4)c(C)oc2cc1OS(C)(=O)=O	i	i	50µM	i
SMILES	gsp agonist	Rango complex inh	gsp antagonist	Rango release inh
COc1ccc(-c2ccc(-c3noc(C(C)C)n3)c(OC)n2)cc1	i	?	i	0.0082µM
COc1ccc(OC)c2c1C(=O)C(Cl)=C(Cl)C2=O	i	i	35.5µM	i
COc1ccc(-n2c(CCC(=O)O)ccc2-c2ccc(F)cc2)c(OC)c1	i	i	35.5µM	i
CN(C)S(=O)(=O)Oc1ccsc1C(=O)Nc1ccccc1Cl	i	i	28µM	i
CCN(Cc1ccc2c(c1)OCO2)C(=O)CSc1ncnc2sccc12	i	i	i	i
COc1ccc(-n2c(Cc3cccn3C)nnc2SCC(=O)Nc2ccc3c(c2)OCCO3)cc1	i	i	i	i
CCCCn1c(SCC(=O)Nc2ccccc2C(F)(F)F)nc2ccsc2c1=O	i	i	i	i
CC(C)(C)OC(=O)NCCCC[C@@H](C(=O)NCCCCCCCCCCC(=O)N1CCN(C(=O)OC(C)(C)C)CC1)n1cc(CCO)nn1	nt	i	?	i
COc1ccc(NC(=O)N2CCCC(c3ccccc3)C2)cc1 (stereo not drawn)	i	i	i	i
Cc1cccc(OCCn2c(-c3ccco3)nc3ccccc32)c1	i	i	35µM	i
O=C(CN1CCN(C(=O)c2ccc(-c3nc4ccccc4s3)o2)CC1)Nc1ccc(F)cc1	i	i	45µM	i
Cc1ccccc1C(=O)Nc1scc(-c2ccc(Br)cc2)c1C(=O)O	i[15.4 µM]	i	40µM	i
O=C(Nc1nc2ccccc2c(=O)s1)c1ccc(F)cc1Cl	14µM	i	i	i
COc1cccc(/C=C(\C#N)c2nc3ccc(C)cc3[nH]2)c1OCC(=O)O	i	?	i	16µM
Cc1ccc(COc2ccc(Br)cc2/C=N/O)cc1	i	i	i	i
N#C/C(=N\Nc1cccc(Cl)c1)C(=O)c1ccccc1	i	i	16µM	i
COc1ccc(Oc2c(O)c3ccccc3n(C)c2=O)cc1	i	i	31.6µM	i
CN(C)/C=C/c1onc(-c2ccccc2Cl)c1C#N	i[15.4 µM]	i	11µM	i
CCN(CC)S(=O)(=O)c1cccc(NC(=O)COc2ncnc3sccc23)c1	25µM	i	i	i
CN(C(=O)c1ccc(Cl)cc1)c1ccc(OCC(=O)Nc2cc(C(=O)O)ccc2Cl)cc1	i	i	i	i
O=C(NCCc1ccccc1)c1nc2c(nnn2Cc2ccccc2Cl)c(=O)[nH]1	i	i	40µM	i
O=C(Nc1nncs1)c1c(F)c(F)c(F)c(F)c1F	i	i	39.8µM	i
O=C(CSC1=NCCS1)Nc1ccc(F)cc1	i	i	8.9µM	i
O=C(NCCc1ccccc1)c1ccc2c(=O)[nH]c3c(C(=O)NCC4CCCO4)sc(=S)n3c2c1 (stereo not drawn)	i[15.4 µM]	?	?	i
CCCCOc1ccc(-c2c(C(=O)Nc3ccccc3)c(C)[nH]c(=S)c2C#N)cc1	2.5µM	i	i	i
SMILES	gsp agonist	Rango complex inh	gsp antagonist	Rango release inh
CC(=O)c1cccc(NC(=O)c2ccc(-c3ccccc3[N+](=O)[O-])o2)c1	i[15.4 µM]	i	45µM	i
CCS(=O)(=O)Nc1ccc(C2=NN(C(=O)c3ccco3)C(c3ccco3)C2)cc1 (stereo not drawn)	i	i	?	i
N#CC1c2ccccc2-c2ccccc2N1C(=O)c1ccccc1 (stereo not drawn)	i	nt	nt	nt
CSCC[C@@H](C(=O)NCCCCCCCCCCC(=O)N1CCN(C(=O)OC(C)(C)C)CC1)n1cc(CCO)nn1	i	i	31.6µM	i
COc1cc(NC(=O)c2cc3ccccc3cc2O)c(OC)cc1Cl	?	i	20µM	i
CN1C(=O)[C@H]2[C@@H](c3ccccc3)N[C@]3(CCCN(Cc4ccc(F)cc4)C3=O)[C@H]2C1=O	i	nt	nt	nt
Cc1cc(NC(=O)c2ccc(-c3ccccc3[N+](=O)[O-])o2)no1	i	i	i	i
CC(=O)Nc1ccc(C(=O)Nc2cccc(S(=O)(=O)N(C)c3ccccc3)c2)cc1	i	i	i	i
O=C(Nc1ccccc1C(=O)Nc1ccccc1C(=O)O)c1ccccc1	i[15.4 µM]	i	?	i
C[C@H](CO)N1C[C@H](C)[C@@H](CN(C)S(=O)(=O)c2ccc(F)cc2)OCc2cn(nn2)CCCC1=O	i	nt	nt	nt
Cc1cc(C)n2nc3nc4c(cc3c2n1)CCCC4	14.1µM	?	i	?
